# Compound activity (PubChem BioAssay)
# Mito fusion act: qHTS Assay for Small Molecule Inhibitors of Mitochondrial Division or Activators of Mitochondrial Fusion | S. cerevisiae fusion-defective mutant growth rescue, CellTiterGlo 48 h | Potency, µM (doses to about 46.1 µM), without a hit: at the top dose growth rescue (activation), actives largely listed as activators | hit rate 0.23% among 320,000 | AID 485298, 2010; also: potency is read from the fitted curve at half-maximal effect; % of control where 0% means no effect; nearly all actives have a fitted effect of over 45% in size
#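 S. cerevisiae fusion-defective temperature-sensitive mutants (e.g. fzo1-1, mgm1-5) grown 48 h at 37C in YPEG (ethanol/glycerol non-fermentable) medium with 23 nl compound per well; growth rescue read as CellTiterGlo luminescence.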
# ASM inhibitor: Inhibitors of Secretory Acid Sphingomyelinase (S-ASM): qHTS; placental ASM, HMU-PC fluorogenic substrate, 60 min; Potency, µM (doses to about 57.5 µM), for the others: at the top dose activity change, negative = inhibition, most hits filed as inhibitors; hit rate 0.006% among 340,000; AID 504937, 2011; also: potency is read from the fitted curve at half-maximal effect
#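 qHTS format. ASM enzyme prepared from human placenta hydrolyses the fluorogenic substrate HMU-PC0 (9 uM final) over 60 min at 37 °C after a 10 min compound preincubation.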
# LDHA inh: qHTS assay for inhibitors of human lactate dehydrogenase | L-lactate dehydrogenase A chain (Homo sapiens), P00338 | purified LDHA, NADH/diaphorase-resazurin fluorescence; stronger effect = lower value | activity change, % (values are at about 110 or 230 µM) | hit rate 0.15% among 480,000; in the data active = activity change below about -30%; inconclusive = mostly about -25% to -30%;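 also: plate controls were DMSO wells for no effect and wells without enzyme for full effect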
#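 LDH5 2 nM; NADH 0.06 mM, pyruvate 0.2 mM; 200 mM Tris pH 7.4, EDTA, Tween-20; 5 min RT. Detection: diaphorase 0.133 mg/mL + resazurin 37 µM, fluorescence ex540/em590 at 0 and 20 min; normalized to enzyme-free and DMSO wells.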
# ClpP mod: qHTS Assay for Activators of ClpP | ATP-dependent Clp protease proteolytic subunit (Bacillus subtilis (strain 168)), P80244 | purified B. subtilis ClpP, FRET peptide cleavage, 20 min | Potency, µM (top dose mostly 57.5 µM), without a hit: at the top dose activity change, negative = active | hit rate 1.9% among 340,000; active = well fitted falling curve with a large enough effect; inconclusive = small, poorly fitted or top-dose-only effect; inactive = no such curve, though single readings can be large or run the other way; also: potency is read from the fitted curve at half-maximal effect; the source files actives as falling curves though it sought activators and does not explain the sign; nearly all actives have a fitted effect of over 65% in size
#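 Purified B. subtilis ClpP, 10 microg/mL final in Tris/HCl pH8 with KCl, BSA, glycerol and Tween-20, cleaved an Abz/nitrotyrosine-quenched decapeptide. Fluorescence (ex 320, em 430) was read at 0 and 20 min at room temperature. Delta was normalized to 5.8 microM ADEP and DMSO/no-enzyme controls.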
# IDH1 R132H inh: qHTS for Inhibitors of mutant isocitrate dehydrogenase 1 (IDH1): qHTS; hit rate 0.093% among 390,000; Potency, µM (series often up to 76.6 µM), for inactives: top-dose activity change, negative = inhibition, actives largely listed as inhibitors; AID 602179, 2012; IDH1-R132H enzyme, NADPH consumption, diaphorase/resazurin fluorescence; Isocitrate dehydrogenase [NADP] cytoplasmic (Homo sapiens), O75874; also: potency is read from the fitted curve at half-maximal effect; % is scaled to controls: 0 for no effect and ±100 for the full control effect; nearly all actives have a fitted effect of over 65% in size
#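 IDH1-R132H (0.5 ug/mL dispensed) in pH 7.5 Tris buffer was preincubated 30 min with compound, then given a substrate mix of 0.016 mM NADPH and 2 mM alpha-KG for 80 min at room temperature; remaining NADPH was read by diaphorase/resazurin fluorescence.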
# RGS4 inh: Inhibitors of Regulator of G Protein Signaling (RGS) 4: qHTS; Regulator of G-protein signaling 4 (Homo sapiens), P49798; Transcreener GDP fluorescence polarization, RGS4-accelerated GTP hydrolysis; Potency, µM (highest dose often 114 µM), without a hit: at the highest dose activity change, negative = inhibition, usual class: inhibitors; hit rate 0.039% among 390,000; also: potency is read from the fitted curve at half-maximal effect; % is scaled to controls: 0 for no effect and ±100 for the full control effect; nearly all actives have a fitted effect of over 75% in size
#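 MLSMR compounds (23 nl, pin-transferred) preincubated 10 min at room temperature with a 500nM (2x) first reagent, then RGS4 at 900nM (2x) plus Transcreener GDP mix added; fluorescence polarization (620/688 nm) read before and after 90 min at 30 °C.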
# * hit, by the source's call; i = inactive; ? = inconclusive; nt = not tested or not shown. This is one part of a sample in which hits are shown more often than they occur. Unless noted, calls follow the shape of the dose curve; as a rule, active = well fitted curve in the direction sought with a large enough effect; inconclusive = small, poorly fitted or top-dose-only effect, or another doubt; inactive = no such curve, though single readings can be large; an effect the other way counts as inactive or inconclusive.
SMILES,Mito fusion act,ASM inhibitor,LDHA inh,ClpP mod,IDH1 R132H inh,RGS4 inh
O=C(/C=C/c1ccc2c(c1)OCO2)NCc1ccco1,-4%,11%,2,28µM*,5%,-40%
COc1ccc(CN2CCN(Cc3c[nH]c4ccccc34)CC2)cc1OC,nt,nt,-32*,0%,7%,nt
Cc1cc(C(=O)NCc2cc(C)n(C)n2)sc1-c1ccccc1,7%,-3%,2,25µM*,4%,-5%
FC(F)(F)c1cc(-c2ccco2)nc(-n2nc(C(F)(F)F)cc2C2CC2)n1,0%,-1%,8,28µM*,0%,-10%
N#CC(Cc1ccc(Cl)cc1)(Cc1ccc(Cl)cc1)C(=O)NC1CCCCC1,nt,nt,4,nt,nt,nt
COc1ccc(-c2cc(C(=O)N3CCCC3)c3ccccc3n2)c(OC)c1,nt,nt,0,nt,nt,nt
COC(=O)c1ccc(COc2ccc(C(=O)OC)cc2Br)cc1,nt,nt,-20,nt,nt,nt
CCOc1ccc2[nH]c3c(N4CCN(c5ccccn5)CC4)ncnc3c2c1,13%,16%,2,28µM*,9%,2%
O=C(C1CCCN(c2ncnc3c2nc2n3CCCCC2)C1)N1CCN(c2cccc(Cl)c2)CC1 (stereo not drawn),8.9µM*,-15%,0,-1%,-4%,-22%
O=C(Nc1ccccc1)N(Cc1ccccc1)CC(O)C(F)(F)F (stereo not drawn),2%,0%,-4,28µM*,-1%,-4%
Cc1ccc(N(CC(=O)NC2CCCC2)C(=O)CCC(=O)Nc2ccccn2)cc1C,7%,-1%,-3,nt,13%,-10%
Cc1ccc(N(C)S(=O)(=O)c2ccc(/C=C\c3onc(C)c3NC(=O)C3CC3)cc2)cc1C,nt,nt,2,nt,nt,nt
CC(=O)Nc1cccc(-c2nc3ccccc3[nH]2)c1,?,-1%,-2,nt,5%,-5%
CO/S(=N\S(=O)(=O)c1ccc(Cl)cc1)c1ccc([N+](=O)[O-])cc1 (stereo not drawn),?,nt,nt,nt,nt,12µM*
CCOC(=O)C1=C(C)NC(C)=C(C(=O)OCC)C1c1ccc(Br)o1,?,13%,5,3.5µM*,10%,-1%
CC(Oc1ccc2ccc(=O)oc2c1)C(=O)N(C)Cc1cccc(F)c1 (stereo not drawn),nt,nt,-21,nt,nt,nt
COc1ccc(Br)cc1CN1CCCC(C(=O)N2CCCCC2)C1 (stereo not drawn),-1%,5%,?,0%,7%,44%
COc1ccc(-n2nnc(C(=O)OCc3ccc(C)cc3C)c2C)cc1,nt,nt,-8,nt,nt,nt
COc1ccc(NC(=O)C2(c3ccc(NC(=O)c4ccc(OC)cc4)cc3)CCCC2)cc1,-3%,2%,-5,28µM*,4%,2%
CC(Oc1ccc2ccc(=O)oc2c1)C(=O)N1CCCCCC1 (stereo not drawn),nt,nt,-7,nt,nt,nt
CCOC(=O)c1ccccc1NC(=O)/C=C/C(=O)O,-3%,7%,1,1%,-2%,0%
O=C(CSc1nnc(Cc2cc(=O)[nH]c(=O)[nH]2)n1-c1ccc(F)cc1)c1ccc(Cl)cc1,nt,nt,3,nt,nt,nt
CCOc1cc(C2NN=C(c3ccccc3)S2)ccc1OCc1ccc(F)cc1 (stereo not drawn),2%,123%,-1,14µM*,5%,-29%
CCCCC(=O)Nc1cc(C)c(O)c(-c2nc3ccccc3o2)c1,nt,nt,3,nt,nt,nt
CCc1ccc(C(=O)N(C)Cc2cccs2)s1,nt,nt,0,nt,nt,nt
SMILES,Mito fusion act,ASM inhibitor,LDHA inh,ClpP mod,IDH1 R132H inh,RGS4 inh
O=c1oc2cc(O)ccc2c(O)c1-c1ccccc1,nt,nt,3,nt,nt,nt
CC(OC(=O)c1ccc2c(c1)NC(=O)CS2)C(=O)Nc1ccc(C(N)=O)cc1 (stereo not drawn),nt,nt,6,nt,nt,nt
CCN1CCN(C(C(=O)O)c2c[nH]c3ccc(NC(=O)CCC(=O)O)cc23)CC1 (stereo not drawn),nt,nt,1,nt,nt,nt
CCOC(=O)C1=C(C)NC(=O)CC1C(=O)Nc1cc(Cl)cc(Cl)c1 (stereo not drawn),nt,nt,-61*,nt,nt,nt
CC(=O)Nc1ccc(NC(=O)c2csc(NC3CC3)n2)cc1,nt,nt,0,nt,nt,nt
O=C(Nc1ccc(S(=O)(=O)NCc2ccccc2)cc1)C1CCCCC1,2%,-1%,-9,25µM*,-2%,6%
COc1cccc(N(C(=O)Cc2cccs2)C(C(=O)NC2CCCC2)c2ccncc2)c1 (stereo not drawn),-4%,-1%,-8,nt,-10%,21%
CCOc1ccc(NCc2cccn2-c2nnc(N3CCC(C(=O)NC4CCCC4)CC3)s2)cc1,nt,nt,5,nt,nt,nt
Cc1c(Cl)cccc1Nc1nc(N)nc(CSc2nc3ccccc3s2)n1,8.9µM*,-10%,-16,-8%,0%,3%
COc1ccc(C(C)(C)C)cc1NC(=O)c1ccc(NC(=O)CC#N)cc1,nt,nt,0,nt,nt,nt
COc1cc2c(c(O)c1OC)C(=O)C(OC)CCC2 (stereo not drawn),0%,3%,-8,28µM*,0%,6%
O=C(O)C(=O)/C(=C\c1ccccc1)c1ccc2ccccc2n1,4%,i,-4,?,9%,-9%
Cc1ccsc1CNC1C2CC3CC(C2)CC1C3 (stereo not drawn),-6%,0%,-8,22µM*,-9%,-17%
COc1ccc(C(=O)Nc2cc3c(cc2N2CCCCC2)n(C)c(=O)n3C)cc1OC,13µM*,-1%,-1,-4%,46µM*,-24%
CCN(CC1COc2ccccc2O1)C(=O)CSc1nnnn1C1CCCC1 (stereo not drawn),nt,nt,5,nt,nt,nt
COc1ccccc1C(=O)Nc1ccc2oc(-c3ccccc3C)cc(=O)c2c1,nt,nt,-4,nt,nt,nt
COc1ccc(OCc2ccc(-c3nc(C#N)c(N4CCC(C)CC4)o3)o2)cc1,nt,nt,-11,25µM*,0%,7%
CC(=O)NC1CCN(C(=O)C2CCN(c3oc(-c4ccco4)nc3C#N)CC2)CC1,nt,nt,1,nt,nt,nt
COC(=O)c1ccc(Cl)cc1NC(=O)N1CC=C(c2c[nH]c3ccccc23)CC1,nt,nt,-6,28µM*,2%,-28%
Cc1cccc(N2C(=O)CC(Sc3nc(-c4ccccc4)c4cc(Cl)ccc4n3)C2=O)c1 (stereo not drawn),0%,48%,-11,28µM*,5%,-47%
